These molecules were tested on Plasmodium falciparum (assay: GSK_TCMDC: Inhibition of Plasmodium falciparum Dd2 in whole red blood cells, using parasite LDH activity as an index of growth. Test compounds present at 2uM).
Assay type: functional
`COc1ccc(OC)c2c1CC1NCC2c2c(OC)ccc(OC)c21.Cl` (stereo not drawn) was tested, and the Inhibition was 3%.
`CCCCCc1ccc(N2C(N)=NC(N)=NC2(C)C)cc1.Cl` showed an Inhibition of 1%.
For `CCNc1cc(-c2cccc(OC)c2)nc(Nc2ccc(F)cc2)n1`, the Inhibition was 23%.
Molecule `C[C@H](NC(=O)c1c(CN2CCC(NC(=O)CC(C)(C)C)CC2)c(-c2cccs2)nc2ccccc12)C1CCCCC1` has an Inhibition of 70%.
`Cc1[nH]c(C)c(-c2ccc(-c3cccc(Cl)c3)nc2)c(=O)c1Cl` gave an Inhibition of 97%.
Molecule `COc1cccc(C(=O)Nc2ccc(Nc3nc(C)cc(N(C)C)n3)cc2)c1OC` has an Inhibition of 9%.
`CN(C)CCOc1ccc2c(c1)OC(C)(C)C=C2c1cccc2ccccc12.Cl` gave an Inhibition of 48%.
For `O=C(Nc1cccc(CN2CCN(Cc3ccc(O)cc3)CC2)c1)c1ccc(-c2ccccc2)cc1.O=C(O)C(F)(F)F`, the Inhibition was 67%.

Reference: ChEMBL document CHEMBL1157539, “Thousands of chemical starting points for antimalarial lead identification” (Nature, 2010)
